Values joined by “and” are separate entries in the source; they are usually repeats but may differ in a detail not shown here. Equal entries are not always repeated. A structure can be active in one record and inactive in another. Active and inactive are the calls of the source. How the source made its calls: active means hit-call score of the fitted dose curve at least 0.9, where 1 is the maximum; inactive means score below 0.9.
Key:
[1] = read-out: Interleukin-6 (IL6), IL6 (gene 3569); test: BSK_CASM3C_IL6: BioMAP Diversity Plus: CASM3C Assay for Interleukin-6 (IL6) Biomarker Activity for (AID 2283040); conditions: primary human coronary artery smooth muscle cells; actives raise or lower the signal
[2] = read-out: Tissue plasminogen activator (tPA), PLAT (gene 5327); test: BSK_BE3C_tPA: BioMAP Diversity Plus: BE3C Assay for Tissue plasminogen activator (tPA) Biomarker Activity (AID 2283041); conditions: primary human bronchial epithelial cells; actives raise or lower the signal
Outline: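 Human primary bronchial epithelial cells were dosed with chemical and tPA biomarker levels measured by ELISA 24 hours later. Activity was fitted bidirectionally against DMSO as negative control and baseline.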

[3] = read-out: Interleukin-8 (IL8), CXCL8 (gene 3576); test: BSK_CASM3C_IL8: BioMAP Diversity Plus: CASM3C Assay for Interleukin-8 (IL8) Biomarker Activity (AID 2283042); conditions: primary human coronary artery smooth muscle cells; actives raise or lower the signal;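 further: IL-8 protein level quantified by ELISA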
[4] = read-out: Human Leukocyte Antigen - DR isotype (HLADR), HLA-DRA (gene 3122); test: BSK_CASM3C_HLADR: BioMAP Diversity Plus: CASM3C Assay for Human Leukocyte Antigen - DR isotype (HLADR) Biomarker Activity (AID 2283043); conditions: primary human coronary artery smooth muscle cells; actives raise or lower the signal;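 further: cell-surface HLA-DR protein level quantified by ELISA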
[5] = read-out: Macrophage colony-stimulating factor (MCSF), CSF1 (gene 1435); test: BSK_CASM3C_MCSF: BioMAP Diversity Plus: CASM3C Assay for Macrophage colony-stimulating factor (MCSF) Biomarker Activity (AID 2283044); conditions: primary human coronary artery smooth muscle cells; actives raise or lower the signal;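 further: M-CSF protein amount quantified by ELISA after 24 h exposure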
[6] = read-out: Low-density lipoprotein receptor (LDLR), LDLR (gene 3949); test: BSK_CASM3C_LDLR: BioMAP Diversity Plus: CASM3C Assay for Low-density lipoprotein receptor (LDLR) Biomarker Activity (AID 2283045); conditions: primary human coronary artery smooth muscle cells; actives raise or lower the signal;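 further: LDLR protein level on the cell surface quantified by ELISA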
[7] = read-out: Monocyte Chemoattractant Protein-1 (MCP1), CCL2 (gene 6347); test: BSK_CASM3C_MCP1: BioMAP Diversity Plus: CASM3C Assay for Monocyte Chemoattractant Protein-1 (MCP1) Biomarker Activity (AID 2283046); conditions: primary human coronary artery smooth muscle cells; actives raise or lower the signal;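 further: MCP-1 level quantified by ELISA 24 h after dosing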
[8] = BSK_CASM3C_Proliferation: Cell Proliferation Assessment in the BioMAP Diversity Plus: CASM3C Assay (AID 2283047); conditions: primary human coronary artery smooth muscle cells;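 further: sulforhodamine B total protein stain as relative cell number at 560 nm; sub-confluent cells exposed 48 h before staining; fitted both ways against DMSO so gain or loss of cell number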
[9] = read-out: Monokine induced gamma interferon (MIG), CXCL9 (gene 4283); test: BSK_CASM3C_MIG: BioMAP Diversity Plus: CASM3C Assay for Monokine induced gamma interferon (MIG) Biomarker Activity (AID 2283048); conditions: primary human coronary artery smooth muscle cells; actives raise or lower the signal;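 further: MIG protein level measured by ELISA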
[10] = read-out: serum amyloid A (SAA), SAA1 (gene 6288); test: BSK_CASM3C_SAA: BioMAP Diversity Plus: CASM3C Assay for serum amyloid A (SAA) Biomarker Activity (AID 2283049); conditions: primary human coronary artery smooth muscle cells; actives raise or lower the signal;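 further: SAA protein level quantified by ELISA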
[11] = BSK_CASM3C_SRB: Viability Assessment in the BioMAP Diversity Plus: CASM3C Assay (AID 2283050); conditions: primary human coronary artery smooth muscle cells;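 further: total protein by SRB staining as cytotoxicity measure in parallel cultures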
[12] = read-out: Thrombomodulin, THBD (gene 7056); test: BSK_CASM3C_Thrombomodulin: BioMAP Diversity Plus: CASM3C Assay for Thrombomodulin Biomarker Activity (AID 2283051); conditions: primary human coronary artery smooth muscle cells; actives raise or lower the signal;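 further: thrombomodulin protein level measured by ELISA 24 h after dosing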
[13] = read-out: Tissue Factor, F3 (gene 2152); test: BSK_CASM3C_TissueFactor: BioMAP Diversity Plus: CASM3C Assay for Tissue Factor Biomarker Activity (AID 2283052); conditions: primary human coronary artery smooth muscle cells; actives raise or lower the signal;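 further: cell surface tissue factor protein level read by ELISA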
[14] = read-out: Interferon-gamma inducible Protein 10 (IP10), CXCL10 (gene 3627); test: BSK_hDFCGF_IP10: BioMAP Diversity Plus: hDFCGF Assay for Interferon-gamma inducible Protein 10 (IP10) Biomarker Activity (AID 2283053); conditions: primary human foreskin fibroblasts; actives raise or lower the signal
Outline: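 Human foreskin fibroblast primary cells (hDFCGF system) were dosed with chemical and assayed at 24 h; IP-10 measured by ELISA. Activity fitted bidirectionally relative to DMSO negative control as baseline.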

[15] = read-out: Urokinase-type plasminogen activator receptor (uPAR), PLAUR (gene 5329); test: BSK_CASM3C_uPAR: BioMAP Diversity Plus: CASM3C Assay for Urokinase-type plasminogen activator receptor (uPAR) Biomarker Activity (AID 2283054); conditions: primary human coronary artery smooth muscle cells; actives raise or lower the signal;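 further: cell-surface uPAR protein level quantified by ELISA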
[16] = read-out: Vascular cell adhesion molecule 1 (VCAM1), VCAM1 (gene 7412); test: BSK_CASM3C_VCAM1: BioMAP Diversity Plus: CASM3C Assay for Vascular cell adhesion molecule 1 (VCAM1) Biomarker Activity (AID 2283055); conditions: primary human coronary artery smooth muscle cells; actives raise or lower the signal;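 further: VCAM-1 protein level quantified by ELISA on the cells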
[17] = read-out: Collagen III, COL3A1 (gene 1281); test: BSK_hDFCGF_CollagenIII: BioMAP Diversity Plus: hDFCGF Assay for Collagen III Biomarker Activity (AID 2283056); conditions: primary human foreskin fibroblasts; actives raise or lower the signal
Outline: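 ELISA read-out of collagen III from human skin fibroblast cultures sampled 24 h post-dosing. Values were derived by bidirectional fitting relative to the DMSO vehicle control.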

[18] = read-out: Epidermal growth factor receptor (EGFR), EGFR (gene 1956); test: BSK_hDFCGF_EGFR: BioMAP Diversity Plus: hDFCGF Assay for Epidermal growth factor receptor (EGFR) Biomarker Activity (AID 2283057); conditions: primary human foreskin fibroblasts; actives raise or lower the signal
Outline: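 Primary human foreskin fibroblasts were exposed to compound for 24 h, after which cell-surface EGFR was quantified by ELISA. Activity was fitted bidirectionally against the DMSO negative control as baseline.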

[19] = read-out: Interleukin-8 (IL8), CXCL8 (gene 3576); test: BSK_hDFCGF_IL8: BioMAP Diversity Plus: hDFCGF Assay for Interleukin-8 (IL8) Biomarker Activity (AID 2283058); conditions: primary human foreskin fibroblasts; actives raise or lower the signal
Outline: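 Cells used are human skin primary fibroblasts. Chemical is added, cultures run 24 h, then IL-8 is quantified by ELISA, and gain or loss versus DMSO control is fitted in both directions.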

[20] = BSK_hDFCGF_Proliferation: Cell Proliferation Assessment in the BioMAP Diversity Plus: hDFCGF Assay (AID 2283059); conditions: primary human foreskin fibroblasts;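 further: curves fitted for both rise and fall of signal versus DMSO baseline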
Outline: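 This proliferation readout used SRB total-protein staining of human foreskin fibroblasts […], normalized to DMSO with bidirectional curve fitting.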

Measured: AC50

OCC(F)(F)C(F)(F)C(F)(F)C(F)(F)C(F)(F)C(F)(F)C(F)(F)C(F)(F)CO
active: [8] 49.9 µM and 45.4 µM | [11] 43.2 µM | [14] 44.9 µM and 44.5 µM | [16] 40.9 µM | [17] 30 µM and 42.7 µM | [18] 47.8 µM and 48.7 µM | [19] 48 µM | [20] 39.8 µM and 47.9 µM
inactive: [1] | [2] | [3] | [4] | [5] | [6] | [7] | [9] | [10] | [11] | [12] | [13] | [15] | [16] | [19]

CCN(CC)c1ccc(C=O)c(O)c1
active: [20] 30.4 µM
inactive: all other assays above

C=CC(=O)OCC(F)(F)C(F)(F)C(F)(F)COC(=O)C=C
inactive: [13] | [18]
active: [1] 30 µM and 17 µM | [2] 15.4 µM and 11.4 µM | [3] 26.6 µM and 22.5 µM | [4] 38.6 µM and 27.7 µM | [5] 40.1 µM and 34.8 µM | [6] 42.2 µM and 42.9 µM | [7] 44.3 µM and 42.5 µM | [8] 8.23 µM and 8.81 µM | [9] 27.1 µM and 25.4 µM | [10] 41.4 µM and 33.7 µM | [11] 44.9 µM and 28.3 µM | [12] 7.48 µM and 7.64 µM | [13] 7.91 µM | [14] 1.26 µM and 1.32 µM | [15] 48.3 µM and 47.6 µM | [16] 30 µM and 25.8 µM | [17] 5.04 µM and 1.49 µM | [19] 3.92 µM and 4.38 µM | [20] 111 nM and 1.28 µM

FC(F)(F)C(F)(F)C(F)(F)CC1CO1 (stereo unspecified)
inactive: [1] | [2] | [3] | [4] | [5] | [6] | [7] | [8] | [9] | [10] | [11] | [12] | [13] | [14] | [15] | [16] | [17] | [18] | [19] | [20]
active: [14] 12.9 µM

Cc1ccc(S(=O)(=O)C(I)I)cc1
active: [1] 2.67 µM | [2] 5.4 µM | [3] 3.52 µM | [4] 2.61 µM | [5] 2.17 µM | [7] 2.78 µM | [8] 1.37 µM | [9] 5.05 µM | [10] 0.987 µM | [11] 3.42 µM | [13] 1.97 µM | [14] 2.71 µM | [15] 2.92 µM | [16] 2.46 µM | [17] 6.27 µM | [18] 3.79 µM | [19] 3.51 µM | [20] 0.208 µM
inactive: [6] | [12]

NC(=O)C(F)(F)C(F)(F)C(F)(F)C(F)(F)C(F)(F)C(F)(F)C(F)(F)F
inactive: all assays above

Cc1cc(C)c(O)c(C(C)(C)C)c1
active: [1] 29.6 µM | [2] 29.6 µM | [4] 25.5 µM | [5] 22.7 µM | [6] 20 µM | [7] 24.9 µM | [8] 25.3 µM | [9] 29.3 µM | [10] 20 µM | [11] 27.2 µM | [13] 27.4 µM | [14] 35.9 µM | [15] 31.2 µM | [16] 29.5 µM | [17] 20 µM | [20] 18.8 µM
inactive: [3] | [12] | [18] | [19]

OCC(O)CC(F)(F)C(F)(F)C(F)(F)C(F)(F)C(F)(F)C(F)(F)C(F)(F)C(F)(F)F (stereo unspecified)
inactive: all assays above

O=C(Cl)C(F)(F)C(F)(F)C(F)(F)C(F)(F)C(F)(F)C(F)(F)F
inactive: [1] | [2] | [3] | [4] | [5] | [6] | [7] | [8] | [9] | [10] | [11] | [12] | [13] | [14] | [15] | [16] | [17] | [18] | [19] | [20]
active: [18] 2.04 µM

CCN(CCO)S(=O)(=O)C(F)(F)C(F)(F)C(F)(F)C(F)(F)C(F)(F)C(F)(F)C(F)(F)C(F)(F)F
active: [4] 15.6 µM | [5] 35.3 µM | [6] 7.08 µM and 8.16 µM | [8] 15.5 µM and 16.5 µM | [9] 8.09 µM and 7.66 µM | [10] 7.99 µM | [11] 19.2 µM and 9.12 µM | [12] 13.4 µM and 10.3 µM | [14] 35.9 µM and 30 µM | [15] 11.1 µM and 30 µM | [16] 7.11 µM and 8.86 µM | [17] 8.31 µM | [19] 49.9 µM | [20] 7.13 µM and 8.13 µM
inactive: [1] | [2] | [3] | [4] | [5] | [7] | [10] | [13] | [17] | [18] | [19]

Source: PubChem BioAssay (EPA / NIEHS)
